# Tested on: VDR:RXRa (NR concentration 270 nM, RXRa partner concentration 90 nM)
# Assay: PBM binding z-score (relative to random genomic background probes); higher = stronger binding; sequences stand for … in GC…GCGATTGACAGCGTAGAATGAAGG
# Experimental: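 Protein-binding microarray (Agilent 4x180K custom design, double-stranded 60-nt probes: 5' GC cap, 34-nt variable region, 24-nt constant primer region; full probe sequence given). Purified or IVT nuclear receptor:RXRα heterodimers (3:1 NR:RXRα, mostly 270:90 nM) or homodimers were incubated for 1 h in PBS with 2% milk and no ligand, then detected with Alexa488 antibodies. Fluorescence from o1-orientation probes (~5 replicates averaged) was converted to z-scores against 500 random hg19 background probes. Variable regions are seed direct-repeat (DR0–DR5) sites, all their single-nucleotide variants and half-site ablations.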
row,Sequence,PBM binding z-score
1,ATAATGAGGTTACCAAAGATCAGGGAAACGCTTG,1.81
2,GAGACAGGGTCAAGGCCAGAGTACGCGTATTGAT,4.4
3,CCTAACGGGTCACTCCAGGTTATAGCATCGGAGT,3.7
4,AAGACAGGGTCATCGTAGGCCAGAGTACGCACAG,5.14
5,ACTATTAGTTGAGACGAGGGCCACCGATAGGTTG,-0.293
6,TCTAGCAGGCCAGAGGGTGACTCAAGAGGTACGG,-0.421
7,ATATGTAGGTTAAATCCGGGTCATTCAGGCTATG,4.63
8,CCTATTAGTTGACCTTAAGGGCAACCGAAGCTCG,3.66
9,GTACCAAGGTGAATAGGTCGTTTATGAGTAGGCG,1.07
10,TCATATAGGTAATACAGGTGAAAGTGGGCATCTA,1.47
11,ATCGAACGGTCGTGAGGTGAGTATACAGAAAGGC,-0.0539
12,CCGACTGGGGCATCAGGTTACCATAAGCCAGCCC,-0.451
13,TAGCCTAGGTCATGCGCGCCAGTATAGTGTCGGC,2.05
14,CAAACTAGGTCACCGGAAGGTCAAAGCCCGCATG,5.79
15,AGCTCTAGGTAACCAAGTTCAGTGAATGCCGAAC,3.88
16,CGAACTAGGTCATTGACAGGACAGTAAATAGTAA,2.34
17,CGAACTAGGCCAAGGACAGTGAATCTCCGCACGC,-0.579
18,CAACCTAGGTCAAGGTCAAAGTCGGTTTGTGCCA,5.45
19,TCAGAAAGGTGAAGGTAACTCAGGTACGCAGTCG,1.35
20,TCGAGTAGGTTAGCGGCATTCAGAATGGCGTCGA,-0.635

row,Sequence,PBM binding z-score
1,GCTGCTAGGTCAACTGATGGACAGCTAAAGCTCG,1.27
2,TATCCTAGGTCATGCGGGCCAGTATAGTGTCGGC,3.5
3,CTTCCAAGGTCAGCAGGTCAGTGAAAGCGACGTG,4.03
4,CCGACTGGGGCAAGGTTCCCATAACGCACAGCCA,-0.47
5,TCTCTTAGTTGATTAGGGCAACCGAAACAGCGGA,0.558
6,TCTATTAGTTGAAGGGGAACCGACGAGTCCGTTT,1.13
7,ACAGACAGGTGATGAAGGTTACTCAGGCTATCAT,1.64
8,AGAATGAGGTTACCAAAGATCAAGGAAACGCTTG,1.81
9,TCTTGTAGATCATAGGTTAAGAAAGCCGAAGCCT,0.86
10,GCAAACAGGTGAAACGCAGGTAACTCAGGGTGGC,-0.424
11,AGAATGAGGTTATACGTAGATGAGGGAAGAAAGT,1.53
12,TCTCGGAGGACACGAAATGTCAGAGCTCGACATC,0.0899
13,TCTTGTAGATCAATAGATGTTAAGAAAGTGCGCT,0.468
14,GCTGCTAGGTCAGGTTGGTCAGGTAACGGGTACG,0.625
15,CATACAGGGTCAGCTAGGTCAGAGTAGGGACGGC,5.76
16,TTACCAAGGTGACAGGTCGTTGATGCACGCCTTG,0.821
17,ACCTCTAGGTAAAGTTCAGTGAAAGATCGATAGA,0.835
18,CCTACTTGGCCATTCAGAGGTCATTGATCATATG,4.04
19,CCGACTCGGGCATAAGGTTACCATAAGCCAGCCC,-0.121
20,AGAATGAGGGTACCAAAGATCAGGGAAACGCTTG,0.0257

# — the supplement of paper PMC6555819
